Values without a mark were called inactive. How the calls were made is not given here.
The molecules below were run on HIV-1 nucleocapsid protein NCp7 (binding to TG oligonucleotide) (assay: HIV Nucleocapsid (AID 346;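 further: potency is for inhibitors that block NC binding and lower polarization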)). Settings: HIV-1 NC / fluorescein-TGTGTGTG probe, fluorescence polarization.
How it was run: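 Fluorescence polarization binding of 100 nM HIV-1 NC to 10 nM fluorescein-labelled TG4xF oligonucleotide. Buffer was Hepes pH 7.5 with 250mM NaCl, 1uM ZnCl2, TCEP and 2-mercaptoethanol. Compounds were incubated 1 hr at room temperature before the read.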
For `COCCn1c(=O)c(-c2cccs2)nc2cnc(N3CCN(C)CC3)nc21`, the Potency was > 20 µM.
With `COc1cccc(Cn2c(=O)cnc3cnc(N4CCN(C)CC4)nc32)c1` the Potency was > 20 µM.
`COc1ccc(-c2nc3cnc(N(C)C)nc3n(C[C@H]3CCCO3)c2=O)cc1` was tested, and the Potency was > 20 µM.
In the case of `COc1ccc2[nH]cc(CCNc3ccnc(-c4cccnc4)n3)c2c1`, the Potency is reported as > 20 µM.
For `O=C(Nc1cccc(F)c1)N1CCCC2(CCN(C(=O)c3csnn3)CC2)C1`, the Potency was > 20 µM.
`Cc1nc2cnc(N(C)C)nc2n(C)c1=O` was tested, and the Potency was > 20 µM.
In the case of `COCCn1c(=O)c(-c2ccc(Cl)cc2)nc2cnc(Oc3cccc(Cl)c3)nc21`, the Potency is reported as > 20 µM.
In the case of `COCCn1c(=O)c(-c2ccccc2)nc2cnc(N3CCOCC3)nc21`, the Potency is reported as > 20 µM.
`CN(C)Cc1ccccc1-c1cc(Nc2ccccc2)ncn1` was tested, and the Potency was > 20 µM.
`CN(C)c1ccc(-c2cc(-n3ccnc3)ncn2)cc1` was tested, and the Potency was > 20 µM.
`CN1CCN(c2ncc3nc(-c4cn(C)c5ccccc45)c(=O)n(Cc4cccs4)c3n2)CC1` was tested, and the Potency was > 20 µM.
For `COc1ccc(CNc2ccnc(-c3cccc(NS(C)(=O)=O)c3)n2)c(OC)c1`, the Potency was > 20 µM.
`Cc1ccccc1-c1nc(-n2ccnc2)c2ccccc2n1` was tested, and the Potency was > 20 µM.
For `O=C(c1cc(C(F)(F)F)cc(C(F)(F)F)c1)N1CCC[C@@]2(CCN(Cc3ccccc3)C2)C1`, the Potency was > 4 µM.
For `c1cncc(-c2cncnc2NCc2cccs2)c1`, the Potency was > 20 µM.

From PubChem BioAssay (NCATS)
Potency means the concentration at half of the fitted maximal effect.
